System: RIPK2
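Further: kd values determined as follow-up on hits from a single-replicate KINOMEscan panel screen.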

| Compound | Kd [nM] |
| --- | --- |
| CC(C)c1ccc(O)cc1Nc1ccnc2ccc(C(F)(F)F)cc12 [GW482059] | > 10000 |
| O=C(Nc1n[nH]c2nc(-c3cccs3)c(Br)cc12)C1CC1 [SB-735297] | > 10000 |
| Cn1cncc1-c1cc2c(Nc3ccc(OCc4ccccc4)cc3)ncnc2cn1 [GW281179] | 65 |
| CS(=O)(=O)CCNCc1nc(-c2ccc3ncnc(Nc4ccc5c(cnn5Cc5ccccc5)c4)c3c2)cs1.Cl.Cl [GW569716] | 67 |

System: ROCK1

| Compound | Kd [nM] |
| --- | --- |
| CC(C)c1ccc(O)cc1Nc1ccnc2ccc(C(F)(F)F)cc12 [GW482059] | > 10000 |
| c1ccc(-c2ccnc3[nH]ccc23)cc1 [SB-693578] | 150 |
| Cn1cncc1-c1cc2c(Nc3ccc(OCc4ccccc4)cc3)ncnc2cn1 [GW281179] | 590 |

System: T1, RSK4(Kin.Dom.2-C-terminal)
T1 construct: gene RPS6KA6

| Compound | Kd [nM] |
| --- | --- |
| Fc1ccc(-c2nc[nH]c2-c2ccncc2)cc1 [SB-217360] | 310 |
| Fc1ccc(-c2nc3n(c2-c2ccncc2)CCS3)cc1 [GI98581] | 260 |
| Cc1cccc2c(-c3ccncn3)c(-c3ccc(F)cc3)nn12 [GW515532] | 6800 |

Source: article PMC5540273 (PLoS ONE, 2017)
